# Measurements: PubChem BioAssay (EPA / NIEHS)
# Where “and” joins values, the source holds several entries; their conditions need not be identical. Equal values may be shown once. Results filed as inconclusive are left out. The source holds several records for some structures; these can differ, active in one and inactive in another. Calls of active or inactive are those of the source. Rule for the calls: active = hit-call score of the fitted dose curve at least 0.9, where 1 is the maximum; inconclusive = response in the unintended direction; inactive = score below 0.9.
# Tested on: not listed separately
# Assay: TOX21_p53_BLA_p3_viability: Viability Assessment in the Tox21 HCT-116 p53 Agonism Beta-lactamase Assay, Phase 3 (AID 2283593);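 note: cells exposed to compound for 16 h before reading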
# Summary of the method: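 HCT-116 cells (4000/well) rested 5 h at 37C, then got DMSO compounds by pin tool (217-fold dilution) for 16 h at 37C, 5% CO2. After the bla read, CellTiter-Glo was added and luminescence read at 30 min, room temperature.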
Compound,outcome,AC50
C=C(C)C(N)=O,inactive,
CC/C(=C(\c1ccccc1)c1ccc(OCCN(C)C)cc1)c1ccccc1,,74.8 µM (active) [middle of 5 runs]
C[C@]12CC[C@@H]3c4ccc(O)cc4CC[C@H]3[C@@H]1CC[C@@H]2O,inactive,
COC(=O)c1ccc(C(=O)OC)cc1,inactive,
CCCCOCCOCCO,inactive,
O=C(c1ccc(OCCN2CCCCC2)cc1)c1c(-c2ccc(O)cc2)sc2cc(O)ccc12,,69.8 µM (active) and 74.5 µM (active) and 35.6 µM (active)

# Molecular target: Cellular tumor antigen p53 (Homo sapiens) (UniProt P04637)
# Assay: TOX21_p53_BLA_p3_ratio: Tox21 HCT-116 p53 Agonism Beta-lactamase Assay, Ratio, Phase 3 (AID 2283596)
# Summary of the method: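 Cells were seeded at 4000/well, rested 5 h at 37C, then dosed with DMSO compound solutions (217-fold dilution) for 16 h. CCF4-AM substrate was loaded for 2 h at room temperature, and the 460/530 nm emission ratio was fitted for gain of signal versus DMSO.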
# Sequence of Cellular tumor antigen p53 (Homo sapiens) (P04637 whole entry, looked up): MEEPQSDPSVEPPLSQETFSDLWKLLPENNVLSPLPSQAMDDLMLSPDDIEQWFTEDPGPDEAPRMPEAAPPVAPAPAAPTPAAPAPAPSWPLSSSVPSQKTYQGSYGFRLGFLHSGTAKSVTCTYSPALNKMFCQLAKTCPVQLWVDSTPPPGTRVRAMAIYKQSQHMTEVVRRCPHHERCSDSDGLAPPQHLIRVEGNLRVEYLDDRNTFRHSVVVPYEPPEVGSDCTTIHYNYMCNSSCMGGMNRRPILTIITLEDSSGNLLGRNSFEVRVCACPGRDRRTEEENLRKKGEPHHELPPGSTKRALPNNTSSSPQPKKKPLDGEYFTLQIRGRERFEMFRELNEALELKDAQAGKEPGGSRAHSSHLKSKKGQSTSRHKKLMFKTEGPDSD
Compound,outcome,AC50
C=C(C)C(N)=O,inactive,
CC/C(=C(\c1ccccc1)c1ccc(OCCN(C)C)cc1)c1ccccc1,inactive,86.9 µM (active) [middle of 4 runs]
C[C@]12CC[C@@H]3c4ccc(O)cc4CC[C@H]3[C@@H]1CC[C@@H]2O,inactive,32 µM (active) and 34.9 µM (active)
COC(=O)c1ccc(C(=O)OC)cc1,inactive,
O=C(c1ccc(OCCN2CCCCC2)cc1)c1c(-c2ccc(O)cc2)sc2cc(O)ccc12,,74.5 µM (active) and 71.4 µM (active) and 26.1 µM (active)
C#C[C@]1(O)CC[C@H]2[C@@H]3CCc4cc(O)ccc4[C@H]3CC[C@@]21C,,15.2 µM (active) and 16.2 µM (active)

# Tested on: not listed separately
# Assay: TOX21_p53_BLA_p4_viability: Viability Assessment in the Tox21 HCT-116 p53 Agonism Beta-lactamase Assay, Phase 4 (AID 2283597);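 note: hits lower the luminescence signal meaning cytotoxicity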
# Summary of the method: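 ATP content by CellTiter-Glo luminescence, 30 min RT, read after the beta-lactamase ratio step. Cells: HCT116, 4000/well, compound added after 5 h, exposure 16 h at 37C. Signal loss = reduced viability.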
Compound,outcome,AC50
C=C(C)C(N)=O,inactive,
CC/C(=C(\c1ccccc1)c1ccc(OCCN(C)C)cc1)c1ccccc1,inactive,22.9 µM (active) and 46.5 µM (active) and 32.3 µM (active)
C[C@]12CC[C@@H]3c4ccc(O)cc4CC[C@H]3[C@@H]1CC[C@@H]2O,inactive,
COC(=O)c1ccc(C(=O)OC)cc1,inactive,
CCCCOCCOCCO,inactive,
O=C(c1ccc(OCCN2CCCCC2)cc1)c1c(-c2ccc(O)cc2)sc2cc(O)ccc12,,68.2 µM (active) and 68.5 µM (active) and 25.1 µM (active)
C#C[C@]1(O)CC[C@H]2[C@@H]3CCc4cc(O)ccc4[C@H]3CC[C@@]21C,inactive,

# Molecular target: Cellular tumor antigen p53 (Homo sapiens) (UniProt P04637)
# Assay: TOX21_p53_BLA_p5_ratio: Tox21 HCT-116 p53 Agonism Beta-lactamase Assay, Ratio, Phase 5 (AID 2283599)
# Summary of the method: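 HCT-116 cells carrying a p53-inducible beta-lactamase reporter were seeded at 4000 cells/well and dosed after 5 h with compound in DMSO (217-fold dilution). After 16 h at 37C, CCF4-AM substrate was added for 2 h, and the 460/530 nm emission ratio was scored as gain-of-signal versus DMSO.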
Compound,outcome,AC50
C=C(C)C(N)=O,inactive,
CC/C(=C(\c1ccccc1)c1ccc(OCCN(C)C)cc1)c1ccccc1,,75.4 µM (active) [middle of 4 runs]
C[C@]12CC[C@@H]3c4ccc(O)cc4CC[C@H]3[C@@H]1CC[C@@H]2O,inactive,31.7 µM (active) and 34.6 µM (active)
COC(=O)c1ccc(C(=O)OC)cc1,inactive,
CCCCOCCOCCO,inactive,
O=C(c1ccc(OCCN2CCCCC2)cc1)c1c(-c2ccc(O)cc2)sc2cc(O)ccc12,,72.8 µM (active) and 81.5 µM (active) and 36.2 µM (active)
C#C[C@]1(O)CC[C@H]2[C@@H]3CCc4cc(O)ccc4[C@H]3CC[C@@]21C,,11.7 µM (active) and 13.9 µM (active) and 7.67 µM (active)
